High-throughput results as filed in PubChem.
HEK cytotox – kills HEK 293 cells; Potency, µM (highest dose often 115 µM), inactives show at the top dose activity change, negative = cytotoxicity, hits mostly inhibitors; 94,000 tested, 6.6% active; HEK 293 viability, ATP luminescence (CellTiter-Glo), 48-72 h; further: nearly all actives have a fitted effect of over 60% in size
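Pintool-delivered compounds were incubated with HEK 293 cells (250 cells/well) at 37 degree Celsius for 48 or 72 hr. ATP-dependent luminescence (CellTiter-Glo) then reported remaining viable cells.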
NPR1 antag – antagonists of human natriuretic peptide receptor Npr1. P16066. HEK293 hNpr1 GloSensor cGMP, ANP-stimulated luminescence. Potency, µM (top dose mostly 46.3 µM), without a hit: at the top dose activity change, negative = inhibition, usual class: inhibitors. 76,000 tested, 1.6% active. AID 1347048; calls by dose curve; further: nearly all actives have a fitted effect of over 60% in size
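Compound pre-incubated 30 min at room temperature on GloSensor-loaded HEK293 cells stably carrying hNpr1 and the pGS-40F cGMP biosensor. Stimulation uses hNppA at 0.1 nM final; luminescence is taken at baseline and 20 min post-agonist.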
3T3 cytotox – cytotoxic compounds in NIH 3T3 cells; NIH 3T3 viability, CellTiter-Glo ATP luminescence, 48-72 h; 94,000 tested, 4.3% active; Potency, µM (doses to about 96.7 µM), for inactives: at the highest dose activity change, negative = cytotoxicity, most hits filed as inhibitors; AID 1345082; further: nearly all actives have a fitted effect of over 55% in size
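Cytotoxicity is measured as loss of cellular ATP: NIH 3T3 cells (400/well) are exposed to compound for 48 or 72 hr at 37 °C, then CellTiter-Glo luminescence is imaged after 10 min at room temperature.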
FLuc inh – Photinus pyralis luciferase inhibition | purified P. pyralis luciferase, luminescence, biochemical | 76,000 tested, 2.5% active | Potency, µM (titrated, usually from 115 µM), most hits filed as inhibitors | AID 1347043 | P08659; further: nearly all actives have a fitted effect of over 65% in size
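Luminescence read by CCD imaging after purified firefly luciferase (10nM final) was added to substrate buffer holding 10uM D-luciferin and 10uM ATP, pH 7.5, pre-dosed with compound.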
GPT2 inh – blocks human glutamate pyruvate transaminase 2 | Potency, µM (top dose mostly 57.7 µM), for inactives: top-dose activity change, negative = inhibition, usual class: inhibitors | 100,000 tested, 0.25% active | Q8TD30 | Recombinant GPT2, coupled pyruvate oxidase/HRP Amplex Red fluorescence; further: nearly all actives have a fitted effect of over 60% in size
Target sequence (Q8TD30 whole entry, looked up): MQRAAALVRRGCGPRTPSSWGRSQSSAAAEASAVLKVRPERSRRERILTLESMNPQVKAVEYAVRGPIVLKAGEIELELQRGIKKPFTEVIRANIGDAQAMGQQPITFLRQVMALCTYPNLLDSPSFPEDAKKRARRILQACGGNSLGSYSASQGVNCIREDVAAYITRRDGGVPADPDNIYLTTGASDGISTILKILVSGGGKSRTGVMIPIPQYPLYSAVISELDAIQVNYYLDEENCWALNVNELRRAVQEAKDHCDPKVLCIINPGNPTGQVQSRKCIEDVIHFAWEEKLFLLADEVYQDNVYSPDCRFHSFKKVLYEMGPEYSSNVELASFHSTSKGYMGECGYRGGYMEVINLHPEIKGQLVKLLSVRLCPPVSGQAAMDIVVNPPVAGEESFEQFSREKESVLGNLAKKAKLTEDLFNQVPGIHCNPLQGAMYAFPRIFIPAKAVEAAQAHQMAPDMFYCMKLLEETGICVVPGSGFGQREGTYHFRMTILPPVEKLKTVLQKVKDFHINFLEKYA
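GPT2 10ng/uL, a-KG 250uM, L-Ala 2mM, HEPES pH7.5 + 0.0001% Tween; 30 min RT. Then Amplex mix (PO/HRP/ThPP), 30 min RT dark, fluorescence. AOA 50uM used as positive control.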
Numbers without * were called inactive; i = inactive; ? = inconclusive; . = no result given; [ ] = remark or other dose. Sampled rows, rich in hits. Any-hit rate of the full collection: about 10%. Unless noted, the call rests on the fitted dose curve; in most records, active means well fitted curve in the direction sought with a large enough effect; inconclusive means small, poorly fitted or top-dose-only effect, or another doubt; inactive means no such curve, though single readings can be large; an effect the other way counts as inactive or inconclusive. On the % scale 0 is the no-effect control and ±100 the full control effect; potency means the concentration at half of the fitted maximal effect.

SMILES	HEK cytotox	NPR1 antag	3T3 cytotox	FLuc inh	GPT2 inh
O=C(c1cccs1)N1[C@H]2CC[C@@H]1c1cnc(-c3ccccc3)nc1C2	?	?	-4.9%	i	i
C#C[C@H]1CN2CC[C@H]1C[C@@H]2CNC(=O)c1ccc(-c2ccccc2)cc1	89.1µM*	0.9%[70.6 µM]	112µM*	i	i
CN(C)c1ccc(C(=O)NC[C@H]2C[C@@H]3CCN2C[C@@H]3CN(C)c2ccccc2)cc1	?	-6.0%[70.6 µM]	?	i	i
CC(C)NC(=O)NC[C@H]1C[C@@H]2CCN1C[C@@H]2CN1CCN(c2ccccc2)CC1	-16.8%[172 µM]	0.4%[70.6 µM]	-23.1%[174 µM]	i	i
N#Cc1cccc(NC(=O)NC[C@H]2C[C@@H]3CCN2C[C@@H]3CN2CCSCC2)c1	?	-11.3%[70.6 µM]	?	i	-10.7%[88.5 µM]
CN(C)c1ccc(C(=O)NC[C@H]2C[C@@H]3CCN2C[C@@H]3CN2CCc3ccccc3C2)cc1	89.1µM*	-26.2%[70.6 µM]	31.6µM*	i	-5.5%[88.5 µM]
COc1ccc(C(=O)N2CC3(CCN(C)CC3)c3cc(OC)c(OCc4ccccc4)cc32)cn1	79.4µM*	4.5%	?	i	-6.4%
Cc1ccsc1C(=O)N1[C@H]2CC[C@@H]1c1cnc(-c3ccccc3)nc1C2	10µM*	.	?	.	i
CN1CCC(N(C)CCC2CCOCC2)CC1	4.9%	4.2%	i	i	3.6%
CCOC(=O)[C@H]1CN(C(=O)COc2ccccc2)[C@]2(C)C(=O)Nc3ccccc3[C@H]12	?	.	?	.	3.4%[27.3 µM]
Cc1nc(-c2ccco2)cc([C@H]2CN3CC[C@H]2C[C@@H]3CNC(=O)NC2CCCCC2)n1	?	0.5%[70.6 µM]	100µM*	i	i
CCC(C)C1NC(=O)C2CCCN2C(=O)C(CC(C)C(=O)O)OC(=O)CCNC(=O)C(C)N(C)C(=O)C(C(C)C)N(C)C1=O (stereo not given)	.	.	.	.	-32.0%[17.1 µM]
CC[C@H]1CN2CC[C@H]1C[C@@H]2CNC(=O)c1ccc(-c2ccccc2)cc1	89.1µM*	2.1%[70.6 µM]	?	i	-5.0%[88.5 µM]
CC1CCN(C[C@H]2CN3CC[C@H]2C[C@@H]3CNC(=O)c2ccc(C(F)(F)F)cc2)CC1	?	1.4%[70.6 µM]	?	i	-8.5%[88.5 µM]
O=C(Cc1ccc(F)cc1)N1CCN(Cc2ccccc2-c2ccccc2F)CC1	?	.	?	.	i
COc1ccc(-c2cc([C@H]3CN4CC[C@H]3C[C@@H]4CNC(=O)Nc3ccccc3)n(C)n2)cc1	?	1.8%	79.4µM*	i	i
CCC(CC)c1cc([C@H]2CN3CC[C@H]2C[C@@H]3CNC(=O)C(C)(C)C)nc(-c2ccncc2)n1	?	-2.5%	?	i	-0.2%
COc1cc2c(cc1OCc1ccccc1)NC(=O)C21CCN(C(=O)c2cccnc2)CC1	50.1µM*	?	?	i	-3.7%
CSc1cccc(NC(=O)NC[C@H]2C[C@@H]3CCN2C[C@@H]3CN2CCC(Cc3ccccc3)CC2)c1	?	2.7%	25.1µM*	i	1.4%
COc1ccc(NC(=O)OC[C@H]2C[C@@H]3CCN2C[C@@H]3c2cc(C3CCCC3)nc(-c3ccncc3)n2)cc1	14.1µM*	?	?	i	i
Nc1cccc(-c2cn(C[C@H]3CC4CCN3C[C@@H]4C(=O)Nc3ccccc3)nn2)c1 (stereo not given in full)	-15.9%[172 µM]	-6.7%[70.6 µM]	-1.8%[174 µM]	i	0.7%[88.5 µM]
COc1cc2c(cc1OCc1ccncc1)NC(=O)C21CCN(Cc2ccccc2)CC1	100µM*	-26.9%[70.6 µM]	79.4µM*	i	2.8%[88.5 µM]
CCN1C[C@]2(OC(=O)c3ccccc3NC(C)=O)CC[C@H](OC)[C@@]34[C@H]5CC6[C@@H](OC)C[C@](O)(C(C[C@@H]23)[C@@H]14)[C@@]5(O)[C@@H]6OC	.	.	.	.	1.2%
CCN(CC)C[C@H]1CN2CC[C@H]1C[C@@H]2CNS(=O)(=O)c1ccc(Cl)cc1	?	1.8%[70.6 µM]	70.8µM*	i	i
COc1cc2c(cc1OC1CCCC1)NC(=O)C21CCN(c2cc(NC3CC3)ncn2)CC1	?	-13.1%	?	i	3.2%
SMILES	HEK cytotox	NPR1 antag	3T3 cytotox	FLuc inh	GPT2 inh
COc1ccccc1-c1cc([C@H]2CN3CC[C@H]2C[C@@H]3CNC(=O)CCC(=O)O)nc(C)n1	-7.8%	-0.7%	-9.6%	i	i
COc1ccc(S(=O)(=O)NC[C@H]2C[C@@H]3CCN2C[C@@H]3CN2CCCCC2)cc1	112µM*	2.7%[70.6 µM]	100µM*	i	-15.3%[88.5 µM]
Cc1nc(-c2cccs2)cc([C@H]2CN3CC[C@H]2C[C@@H]3CO)n1	-105.7%[172 µM]	2.2%[70.6 µM]	15.8µM*	i	-9.6%[88.5 µM]
O=S(=O)(NC[C@H]1C[C@@H]2CCN1C[C@@H]2CN1CCc2ccccc21)c1ccc(Cl)cc1	20µM*	3.8%	28.2µM*	i	?
CCC(CC)c1cc([C@H]2CN3CC[C@H]2C[C@@H]3COC(=O)Nc2ccc(C(C)(C)C)cc2)nc(-c2ccncc2)n1	7.08µM*	-23.7%	5.01µM*	?	-0.8%
CCCNC(=O)OC[C@H]1C[C@@H]2CCN1C[C@@H]2c1cc(-c2ccccc2OC)nc(C)n1	?	5.4%[70.6 µM]	63.1µM*	i	-8.8%[88.5 µM]
COc1ccc(NC(=O)OC[C@H]2C[C@@H]3CCN2C[C@@H]3c2cc(-c3ccccc3OC)nn2C)cc1	-23.8%	-2.6%	-23.9%	i	-5.1%
COc1ccccc1-c1cc([C@H]2CN3CC[C@H]2C[C@@H]3COC(=O)NC2CCCCC2)nc(C)n1	11.2µM*	-1.9%	?	i	-30.6%
Cc1ncc2c(n1)C[C@@H]1CC[C@H]2N1S(=O)(=O)c1ccccc1C	-23.4%	2.9%	-14.4%	i	i
O=S(=O)(NC[C@H]1C[C@@H]2CCN1C[C@@H]2CN1CCC(Cc2ccccc2)CC1)c1ccc(Cl)cc1	7.08µM*	-3.5%	14.1µM*	i	0.9%
Cn1nc(C2CCCC2)cc1[C@H]1CN2CC[C@H]1C[C@@H]2CNC(=O)Nc1ccccc1	100µM*	5.7%[70.6 µM]	?	i	-3.6%[88.5 µM]
O=C(NC1CC1)[C@H]1CN2CCC1C[C@@H]2Cn1cc(-c2ccccc2)nn1 (stereo not given in full)	i	-0.5%[70.6 µM]	i	i	i
Cc1nc(-c2cccs2)cc([C@H]2CN3CC[C@H]2C[C@@H]3CNS(=O)(=O)c2ccccc2)n1	28.2µM*	-8.1%	20µM*	i	-26.5%
CCC(CC)c1cc([C@H]2CN3CC[C@H]2C[C@@H]3CNC(=O)c2ccccc2)nc(-c2ccncc2)n1	?	-12.3%	-43.1%	i	?
O=S(=O)(NC[C@H]1C[C@@H]2CCN1C[C@@H]2CN1CCc2ccccc2C1)c1ccc(Cl)cc1	22.4µM*	3.7%	22.4µM*	i	1.5%
COc1cc2c(cc1OCC1CC1)NC(=O)C21CCN(Cc2ccccc2O)CC1	?	-17.5%[70.6 µM]	39.8µM*	i	1.7%[88.5 µM]
COc1cc2c(cc1OC1CCCC1)NC(=O)C21CCN(Cc2cccc(O)c2)CC1	89.1µM*	-9.5%[70.6 µM]	25.1µM*	i	-14.7%[88.5 µM]
CC(C)(O)c1cn(C[C@H]2CC3CCN2C[C@@H]3C(=O)NCc2ccccc2)nn1 (stereo not given in full)	3.9%[172 µM]	0.0%[70.6 µM]	-2.3%[174 µM]	i	-21.6%[88.5 µM]
CN1CCN(C[C@H]2CN3CC[C@H]2C[C@@H]3CNC(=O)Nc2ccccc2)CC1	3.9%[172 µM]	4.4%[70.6 µM]	?	i	1.5%[88.5 µM]
